Source: PMC12136788
Where a chain is given by its changes, count along the chain named. In all, about 5,800 sequences were measured (“enrichment r”: median about 0.68, highest 2% from about 11 on). Many of the other results were omitted from the sample, so the highest values are more common in it than they were.

T1: UNK ZnF1-6 (called full-length) (human, UniProt Q9C0B0 30-357)
T1 sequence: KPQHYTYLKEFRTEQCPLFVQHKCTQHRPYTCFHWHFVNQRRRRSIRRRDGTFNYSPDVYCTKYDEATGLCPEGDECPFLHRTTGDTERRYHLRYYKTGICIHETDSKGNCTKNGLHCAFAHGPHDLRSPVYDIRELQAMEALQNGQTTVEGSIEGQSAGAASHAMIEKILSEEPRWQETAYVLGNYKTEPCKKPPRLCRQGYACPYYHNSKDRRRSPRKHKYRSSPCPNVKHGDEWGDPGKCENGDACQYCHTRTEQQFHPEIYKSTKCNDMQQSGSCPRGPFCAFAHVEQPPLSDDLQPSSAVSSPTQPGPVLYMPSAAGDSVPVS

B1: ENSG00000107863:be:win_4801|CDS|ENSG00000107863|bound_else_gene|NA|bound_elsewhere_windowed (ssRNA)
RNA: GGGAGUUCUACAGUCCGACGAUCUCCAGUCGACUGAGCCCUGAGGUGCAAUCCGUGGCAGAGAGCAAGGGGGACGAGGCAGAUGACGAGAGAAGCGAACUCAUCAGUGAAGGGCGGCCUGUGGAAACCGACAGCGAGAGCGAGCAACAGAGGAUUGAGCAUCA
B2: chr17:41691520:41691533:+|3pUTR|ENSG00000173812|msi1_unk|total|mutant (ssRNA)
RNA: GGGAGUUCUACAGUCCGACGAUCGGAACAAAUCUCAAACUGAUCCAUCAGUCAUGCCGCCCGCUGCCGAGCUUGCAACUUAACCGCAGCAGCUGCCCAAUGCCAUGUGAAGUAACAAACUGGUUUUUGGUUUUUUUUUCCCCUCAACAGAGGAUUGAGCAUCA
B3: chr19:5558166:5561399:-|three_prime_utr|ENSG00000223573|control|control|control (ssRNA)
RNA: GGGAGUUCUACAGUCCGACGAUCCCAGCUGAUGCACACUGCUUCAGACACUCCUGCUGGAGCCCCAGUCCCUGACAAGGACCUAGGACAUUUUUGCUCCUGCCCAGCCUAUCGGGAGGGAGCCUUGAGCCUUUCAGCUCUGCUCAACAGAGGAUUGAGCAUCA
B4: ENSG00000070961:be:win_51|CDS|ENSG00000070961|bound_else_gene|NA|bound_elsewhere_windowed (ssRNA)
RNA: GGGAGUUCUACAGUCCGACGAUCUUUGAAGGAAGCUAAUCAUGAUGGAGACUUUGGAAUUACGCUCGCAGAGCUGCGGGCUCUCAUGGAGCUCAGGUCCACAGAUGCAUUACGAAAAAUACAGGAAAGCUAUGGAGAUGUCUACAACAGAGGAUUGAGCAUCA
B5: chr16:48080881:48083801:-|three_prime_utr|ENSG00000140798|control|control|control (ssRNA)
RNA: GGGAGUUCUACAGUCCGACGAUCUGAGUUUGACAAGCCUGAAGUCCUUGCAGAGAAGCCAGAUUCUGCAUUUGCGAUGUUACUAGCAGCAGAAGUCAGAUUGUAGAGGUCCUGGCGGCUGAUUCUAGAGGAGGAAGAGGCUCUCAACAGAGGAUUGAGCAUCA
B6: chr1:205790044:205790145:-|3pUTR|ENSG00000133065|msi1|FALSE|bound_elsewhere (ssRNA)
RNA: GGGAGUUCUACAGUCCGACGAUCAGAUUCUUCUGCCUCUUUCUCCUUUCCAGACCCCUACUCUGUGCAGUGCUGACCACAGCUAGAGCCACCGCCCCAUUGCUCAACCAGUAUUUAUUUCCCUAAACGACCCUUCCUCACAUUCAACAGAGGAUUGAGCAUCA
B7: chr11:107429260:107429366:-|CDS|ENSG00000152404|unk|FALSE|unique (ssRNA)
RNA: GGGAGUUCUACAGUCCGACGAUCGAGGAAACCCACAUAUUCAGAUAAAGCACAAAAUUGUCAAGAAAGUAGAGAAUCAGACUUAGUAAAAUAUGGUAACAGUUCAAGGGAUAGAUAUGCUACAACAGAUACUGCAAAAAAUAGCAACAGAGGAUUGAGCAUCA
B8: chr7:5606511:5606625:+|3pUTR|ENSG00000075618|msi1_unk|FALSE|overlapping (ssRNA)
RNA: GGGAGUUCUACAGUCCGACGAUCGGGUGUCUUGGUCUUUUAUUUUUUGUAAGUGUCAUUUGUAUAACUCUAAACGCCCAUGAUAGUAGCUUCAAACUGGAAAUAGCGAAAUAAAAUAACUCAGUCUGCAGCCCCAGGCCGGCCCAACAGAGGAUUGAGCAUCA
B9: chr18:9400975:9401076:+|3pUTR|ENSG00000128791|msi1|FALSE|unique (ssRNA)
RNA: GGGAGUUCUACAGUCCGACGAUCUAUAAAAAUAGAUAAUGCUCUUGGACACAUUUUGUAUUAUUCAUGAUCUGAAUAGUAGUUAGUUAAAAGAUCAUUUGUAAUAUUAUGAUCAACUGUUAUAAAUUAAGGUCUUAAUACCUUCAACAGAGGAUUGAGCAUCA
B10: chr15:38352922:38353023:+|3pUTR|ENSG00000166068|msi1|FALSE|unique (ssRNA)
RNA: GGGAGUUCUACAGUCCGACGAUCUACAUAUAAAUUUAUUUCUUUUGCAGAGCAUUAUAUUACUGGAUGUUUAAUUUACAAAAUAGUUGGGUAAAUGUUCCAACAAACUUUAAAGUACCUUGAAGUCAAAUUGUCUGUUUUUGUCAACAGAGGAUUGAGCAUCA
B11: chr3:46835109:46836203:-|three_prime_utr|ENSG00000160808|control|control|control (ssRNA)
RNA: GGGAGUUCUACAGUCCGACGAUCUGAAGGCACAAGCUGUUCCAGUAUAAUAAAGAAAAUAAUUAAAUUAAGAAAAGUUAUACUAGAAAUAAGAUAUAGGUAUGAUUAUUAUUAAUCAUUAGUUUGUAGUAUUACUUUGUUCUACAACAGAGGAUUGAGCAUCA
B12: chr10:104129887:104130138:-|three_prime_utr|ENSG00000197748|control|control|control (ssRNA)
RNA: GGGAGUUCUACAGUCCGACGAUCAAAAAAUCAUUUCAUUUGGGUAAAAUGAUUUCCUUUUCUUUCUUACUGGGAAAUUGAAGUAGCAUGUCCUCUGAGUUGCAUGUUUUAGAUAAAAAAUUGUUUAAUUUUAGCCUUAAUUGUCAACAGAGGAUUGAGCAUCA
B13: chr11:62152232:62152344:+|3pUTR|ENSG00000149503|unk|FALSE|unique (ssRNA)
RNA: GGGAGUUCUACAGUCCGACGAUCUGCUCUGUAAAUAGUUGUUUUAAUUUAGCUGAAUGUUAGCAUUUUAGUCUUUGGCAUUUUAGCGUUUGGGAGGUAGAUUAAUAAAGUAUAUUCCUUCAAGCCUGCUGUUGAUACCAUGAACAACAGAGGAUUGAGCAUCA
B14: chr15:38352922:38353023:+|3pUTR|ENSG00000166068|msi1|total|mutant (ssRNA)
RNA: B10 RNA with U83C, A84C
B15: chr15:76949589:76949706:+|3pUTR|ENSG00000117906|msi1_unk|total|mutant (ssRNA)
RNA: GGGAGUUCUACAGUCCGACGAUCAUAAAUUUUUGUUUUUGUUCUAAGCCGAUUUAAUUUGGGAACUGACAGGACAAUGUUUUCCGGUUCCGCAUUUUGUUUAAAAACCUUUAAAGAAACCUUCCGAAGGACUCCGACCUCACACAACAGAGGAUUGAGCAUCA
B16: chr7:38725943:38726055:-|3pUTR|ENSG00000006715|unk|total|mutant (ssRNA)
RNA: GGGAGUUCUACAGUCCGACGAUCGAAAUUUUGGGGUCCACCGUGAAUAUUUUGUUAUUUAUUUGUUUGGCUCAUUCUUUAUACCGUAAUGGAAACAUAAGUCCCGGAGUCCGAAAUGAAUUUUUCCGACCUCCGUAAAACCAUCAACAGAGGAUUGAGCAUCA
B17: ENSG00000168003:stop:overlap|stop_codon|ENSG00000168003|stop_codon|NA|stop_codon (ssRNA)
RNA: GGGAGUUCUACAGUCCGACGAUCCUGACAUCCCAGGGGCUGUAAGUGCCAACAUGACUGUGAAGGUAAGAGUUCUAGAUGGGUAGAAACUGACCGGUGGAGGGUGGGCUGGGCUUGUAGAAGUCUGUACCCAGGGGAGCCCCUCAACAGAGGAUUGAGCAUCA
B18: chr4:67617988:67618115:-|3pUTR|ENSG00000033178|unk|total|mutant (ssRNA)
RNA: GGGAGUUCUACAGUCCGACGAUCAAAUGCCGAAUGUUAAAAAUUAUUGCCCGGGCCGUCUUUUUUUUUUCCAGAAACCUAAUCCGGGUAUUAAAUUUUGUGUUUUUUUUGUUUUUUUUUUUUAAACAGAAGCAUGUUAUUUCACAACAGAGGAUUGAGCAUCA
B19: chr4:168926953:168927063:+|3pUTR|ENSG00000129116|msi1_unk|FALSE|overlapping (ssRNA)
RNA: GGGAGUUCUACAGUCCGACGAUCCAAAAGAGUUUUCUAACAAGGUUAAUACCUUAGUUCUUAACAUUUUUUUUCUUUAUGUGUAGUGUUUUCAUGCUACCUUGGUAGGAAACUUAUUUACAAACCAUAUUAAAAGGCUAAUUUCAACAGAGGAUUGAGCAUCA
B20: chr11:69651696:69651723:+|3pUTR|ENSG00000110092|msi1_unk|total|mutant (ssRNA)
RNA: GGGAGUUCUACAGUCCGACGAUCGAGGAUCCGGUUCCAUCCUUUACGUGUUUAAAAAAAAGCAUAAAAACAUUUUAAAAACACCGAAAAAUUCAGCAAACCAUUUUUAAAGCCGAAGAGGGUUUCCGGCCGAAAAACAUAUUCCAACAGAGGAUUGAGCAUCA
B21: chr4:138171112:138171219:-|3pUTR|ENSG00000151012|msi1|FALSE|unique (ssRNA)
RNA: GGGAGUUCUACAGUCCGACGAUCUUUUUUUUUUUCACAUCAGUUUGAUCAGGAAAGUGUAUAACACAUCUUAGAGCAAGAGUUAGUUUGGUAUUAAAUCCUCAUUAGAACAACCACCUGUUUCACUAAUAACUUACCCCUGAUCAACAGAGGAUUGAGCAUCA
B22: chr11:69651733:69651797:+|3pUTR|ENSG00000110092|msi1_unk|FALSE|overlapping (ssRNA)
RNA: GGGAGUUCUACAGUCCGACGAUCAAAACAUUUUAAAAACAUAGAAAAAUUCAGCAAACCAUUUUUAAAGUAGAAGAGGGUUUUAGGUAGAAAAACAUAUUCUUGUGCUUUUCCUGAUAAAGCACAGCUGUAGUGGGGUUCUAGCAACAGAGGAUUGAGCAUCA
B23: chr2:16549458:16552935:-|three_prime_utr|ENSG00000197872|control|control|control (ssRNA)
RNA: GGGAGUUCUACAGUCCGACGAUCUUGCUACUGGAGUCCUUUAACAACAUCUAUAACGAUAAAAAAUUCCUAAUUGUUUGUGGUAGUAUUUUAAUUCUAGAUGUGUUAUCUCUCUGGGAAGUAUAGUUUAUAGAAACACAAAAUCAACAGAGGAUUGAGCAUCA
B24: chr4:168926953:168927063:+|3pUTR|ENSG00000129116|msi1_unk|total|mutant (ssRNA)
RNA: B19 RNA with U54C, A55C, U83C, A84C, U105C, A106C
B25: chr11:69651696:69651723:+|3pUTR|ENSG00000110092|msi1_unk|FALSE|overlapping (ssRNA)
RNA: B20 RNA with C30U, C31A, C83U, C84A, C112U, C113A, C125U, C126A, C129U, C130A
B26: chr4:67617988:67618115:-|3pUTR|ENSG00000033178|unk|FALSE|unique (ssRNA)
RNA: B18 RNA with C29U, C30A, C50U, C51A, C55U, C56A, C83U, C84A

Molecular target: T1, UNK ZnF1-6 (called full-length)
Assay: nsRBNS (natural sequence RNA bind-n-seq); RBNS binding buffer (assumed for nsRBNS): 25 mM Tris pH 7.5, 150 mM KCl, 3 mM MgCl2, 0.01% Triton X-100, 500 ug/ml BSA, 20 U/ml SUPERase-In, 4 C; UNK is unkempt and MSI1 is Musashi-1; names of the RNAs are library labels; protein concentration not given here; high values mean tight binding

Row | Binder | binding signal
1 | B1 | 0.993 enrichment R
2 | B2 | 0.624 enrichment R
3 | B3 | 0.786 enrichment R
4 | B4 | 0.507 enrichment R
5 | B5 | 1.15 enrichment R
6 | B6 | 1.07 enrichment R
7 | B7 | 1.66 enrichment R
8 | B8 | 1.39 enrichment R
9 | B9 | 2.18 enrichment R
10 | B10 | 1.48 enrichment R
11 | B11 | 4.03 enrichment R
12 | B12 | 13.5 enrichment R
13 | B13 | 110 enrichment R
14 | B14 | 0.824 enrichment R
15 | B15 | 0.382 enrichment R
16 | B16 | 0.419 enrichment R
17 | B17 | 0.906 enrichment R
18 | B18 | 0.765 enrichment R
19 | B19 | 20.1 enrichment R
20 | B20 | 0.444 enrichment R
21 | B21 | 2.58 enrichment R
22 | B22 | 8.88 enrichment R
23 | B23 | 4.45 enrichment R
24 | B24 | 1.12 enrichment R
25 | B25 | 13.5 enrichment R
26 | B26 | 28.1 enrichment R
